Tested on: Vero E6 infected with SARS-CoV-2
Experiment: inhibition of SARS-CoV-2 cytopathic effect; higher = more antiviral protection, active = above 15
Settings: 48 h

Measured: inhibition of SARS-CoV-2 cytopathic effect

CCOC(=O)C1=C[C@]2(CC)CCCN3CCc4c(n1c1ccccc41)[C@@H]32 [vinpocetine]
inactive: 1 nM -3.18% | 8.33 nM 0.85% | 100 nM 4.53% | 833.33 nM 1.98% | 10000 nM -1.06%

CCn1c(=O)n(C2=C(CO)CN(CC3CCCCCCC3)CC2)c2ccccc21 [trap-101]
inactive: 1 nM -2.39% | 8.33 nM 1.16% | 100 nM 1.23% | 833.33 nM 1.48% | 10000 nM -3.08%

CC(C)=CCC/C(C)=C/CC/C(C)=C/CCC(=O)OC/C=C(\C)CCC=C(C)C [geranyl-farnesylacetate]
inactive: 1 nM -0.32% | 8.33 nM 0.94% | 100 nM -2.76% | 833.33 nM 0.87% | 10000 nM 1.54%

NCC(CC(=O)O)c1ccc(Cl)cc1 (stereo not given) [baclofen]
inactive: 1 nM -0.225% | 8.33 nM -1.56% | 100 nM -2.14% | 833.33 nM 0.04% | 10000 nM -0.06%

CC(=O)c1c(C)c2cnc(Nc3ccc(N4CCNCC4)cn3)nc2n(C2CCCC2)c1=O [palbociclib]
inactive: 1 nM 2.16% | 8.33 nM 0.47% | 100 nM -4.3% | 833.33 nM -0.35% | 10000 nM 5.01%

CCc1cc(O)c(Oc2ccc(C(N)=O)cc2F)cc1F
inactive: 1 nM 0.22% | 8.33 nM -0.22% | 100 nM 0.21% | 833.33 nM -0.53% | 10000 nM -0.97%

c1ccc(C(O[C@@H]2CCCN(CCc3ccc4c(c3)OCO4)C2)c2ccccc2)cc1 [zamifenacin]
inactive: 1 nM 0.36% | 8.33 nM 3.7% | 100 nM 0.93% | 833.33 nM -1.42% | 10000 nM -1.64%

O=C1CN(/N=C/c2ccc(-c3ccc([N+](=O)[O-])cc3)o2)C(=O)N1 [dantrolene]
inactive: 1 nM -2.23% | 8.33 nM 0.6% | 100 nM -1.1% | 833.33 nM -0.88% | 10000 nM 1.97%

CN1CCc2nc(C(=O)N[C@@H]3C[C@@H](C(=O)N(C)C)CC[C@@H]3NC(=O)C(=O)Nc3ccc(Cl)cn3)sc2C1 [edoxaban]
inactive: 1 nM -1.16% | 8.33 nM -1.57% | 100 nM -1.51% | 833.33 nM -3.37% | 10000 nM -1.69%

CC(C)(C)NC(=O)[C@@H](c1cccnc1)N(C(=O)c1ccco1)c1ccc(C(C)(C)C)cc1
inactive: 1 nM -0.21% | 8.33 nM 1.78% | 100 nM 0.92% | 833.33 nM -2.61% | 10000 nM -3.73%

CCC(=N\O)/C(C)=C/c1ccc(F)cc1
inactive: 1 nM -0.84% | 8.33 nM -0.21% | 100 nM 0.55% | 833.33 nM -0.42% | 10000 nM -0.21%

CC(C)(C)C1CCc2c(sc(NC(=O)c3ccco3)c2C(=O)O)C1 (stereo not given)
inactive: 1 nM 0.37% | 8.33 nM 3.15% | 100 nM 1.01% | 833.33 nM 0.8% | 10000 nM -2.29%

Cc1cccc(Oc2cnc(=O)[nH]c2)c1 [tolimidone]
inactive: 1 nM -0.32% | 8.33 nM -2.84% | 100 nM -2.12% | 833.33 nM -13.1% | 10000 nM 0.88%

CC(C)(C)CC(=O)Nc1c(F)cc(C(=O)/N=c2\sccn2COP(=O)(O)O)cc1F
inactive: 1 nM 0.06% | 8.33 nM -0.74% | 100 nM -3.11% | 833.33 nM -0.94% | 10000 nM 2.91%

CC1(C)[C@@H](OC(=O)CCC(=O)O)CC[C@]2(C)[C@H]3C(=O)C=C4[C@@H]5C[C@@](C)(C(=O)O)CC[C@]5(C)CC[C@@]4(C)[C@]3(C)CC[C@@H]12
inactive: 1 nM 0.51% | 8.33 nM 0.66% | 100 nM 1.43% | 833.33 nM 1.74% | 10000 nM -1.29%

Cc1onc(O)c1C[C@@H](N)C(=O)O (racemic)
inactive: 1 nM 0.825% | 8.33 nM 1.39% | 100 nM 2.15% | 833.33 nM 2.51% | 10000 nM 1.4%

CC(O)CN1CCN(CC(=O)[O-])CCN(CC(=O)[O-])CCN(CC(=O)[O-])CC1.[Gd+3] (stereo not given) [gadoteridol]
inactive: 1 nM 0.66% | 8.33 nM -0.76% | 100 nM 0.17% | 833.33 nM 0.32% | 10000 nM -3.99%

O=C(O)C1CSCN1 (stereo not given) [timonacic]
inactive: 1 nM -2.35% | 8.33 nM -1.08% | 100 nM 3.52% | 833.33 nM 10.6% | 10000 nM 4.51%

O=C(NNc1nc2cc(F)ccc2n2cccc12)c1cnccn1
inactive: 1 nM -2.31% | 8.33 nM 0.82% | 100 nM 0.63% | 833.33 nM 0.71% | 10000 nM -4.33%

CC[C@H]1OC(=O)[C@H](C)C(=O)[C@H](C)[C@@H](O[C@@H]2O[C@H](C)C[C@H](N(C)C)[C@H]2O)[C@](C)(OC)C[C@@H](C)C(=O)[C@H](C)[C@H]2N(CCCCn3cnc(-c4cccnc4)c3)C(=O)O[C@]12C [telithromycin]
inactive: 1 nM -2.13% | 8.33 nM -0.46% | 100 nM -1.7% | 833.33 nM 0.65% | 10000 nM -0.07%

From the supplement of paper PMC13380429
